Assay results as given in PubChem BioAssay (NCI).
Compounds without any hit were thinned out: in the full panel of roughly 83,000, 20% have a hit.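 Treatment: one concentration, 48 hours, 96-well format. Scoring: percent growth, with anything below 10 considered active.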 A number with no mark means an inactive call. Calls of active or inactive are those of the source.

system: ACHN renal; assay: NCI-60 one-dose screen, 48 h (100 = growth as untreated, 0 = no growth, -100 = all killed); details: 10 µM unless noted

Row | Compound | growth
1 | Cn1c(/C(C#N)=C/c2ccc3ccccc3c2)cc2ccccc21 | 35.4%
2 | Cn1cc(-c2nc(-c3c[nH]c4ncccc34)cs2)c2cc(F)ccc21 | 24.1%
3 | CC(=O)N1N=C(c2ccc(C)cc2)CC1c1ccc(Oc2ccc(Br)cc2)cc1 (centres undefined) | 99.5%
4 | NC1=NN=C2N(N)C(=O)c3cnn(-c4ccccc4)c3N2c2nc(-c3ccccc3)cc(-c3ccccc3)c21 | 101%
5 | Fc1ccc2nc(-c3cc(-c4ccc5c(c4)OCO5)n[nH]3)[nH]c2c1 | 49%
6 | CN(C)c1ccc(-c2ccc(-c3ccc(C(=N)N)c(F)c3)s2)cc1 | -95.8% (active)
7 | Cc1c(C)c2c(c(C)c1NC(=O)CCCCCCC(=O)O)CCC(C)(CCCC(C)CCCC(C)CCCC(C)C)O2 (centres undefined) | 101%
8 | Cc1cc(C)nc(NC(N)=NCCc2ccccc2)n1 | 46.9%
9 | C=C(C)[C@@H]1CC[C@]2(C(=O)O)CC[C@]3(C)[C@H](CC[C@@H]4[C@@]5(C)C/C(=C/c6ccc(OC)cc6)C(=O)C(C)(C)[C@@H]5CC[C@]43C)[C@@H]12 | 19.6%
10 | COc1ccc2[nH]cc(-c3nc(-c4c[nH]c5ncccc45)cs3)c2c1 | 19.8%
11 | CCc1ccc(-c2ccc(Nc3ccccc3)nn2)cc1S(N)(=O)=O | 77%
12 | Cn1cccc1/C=C1/SC(=S)N(CCc2ccc(O)cc2)C1=O | 59.9%
13 | CN1CCN(CCOc2ccc(-c3cnc4c(-c5ccccc5F)cnn4c3)cc2)CC1 | 55.7%
14 | O=c1c(CNc2ccc(S(=O)(=O)Nc3ncccn3)cc2)coc2ccccc12 | 89.9%
15 | Cc1ccc(-c2nc([P+](c3ccccc3)(c3ccccc3)c3ccccc3)c(N3CCOCC3)o2)cc1 | 8.24% (active)
16 | O=C1OC(c2ccc(Cl)c(Cl)c2)=C/C1=C/c1cccc([N+](=O)[O-])c1 | 100%
17 | COc1ccccc1-n1cnc(N)c1C(=O)c1cc(OC)c(OC)c(OC)c1 | 58.6%
18 | COc1ccc2c(c1)C/C(=C\c1cc(-c3ccc4c(c3)OCO4)n[nH]1)C2=O | 82.8%
19 | CN(C)CCCC1(c2ccc(F)cc2)OCc2cc(-c3ccc(C(F)(F)F)nc3)ccc21 (centres undefined) | 83.1%
20 | O=c1c(CNc2ccc(S(=O)(=O)Nc3nccs3)cc2)coc2ccccc12 | 94.2%

Row | Compound | growth
21 | Cc1ccc2c(c1)c(-c1nc(-c3c[nH]c4ncccc34)cs1)cn2C | 98.6%
22 | CC1(C)C(=O)/C(=C\c2ccco2)C[C@]2(C)[C@H]3CC[C@@H]4[C@@H](C(=O)/C=C/c5ccco5)CC[C@@]4(C)[C@]3(C)CC[C@@H]12 | 19.3%
23 | Cc1ccc(-c2nc([P+](c3ccccc3)(c3ccccc3)c3ccccc3)c(N3C[C@H]4C[C@H](C3)c3cccc(=O)n3C4)o2)cc1 | 109%
24 | C=C(C)[C@@H]1CC[C@]2(CN)CC[C@]3(C)[C@H](CC[C@@H]4[C@@]5(C)CCC(=O)NC(C)(C)[C@@H]5CC[C@]43C)[C@@H]12 | 69.1%
25 | Nc1c(Cl)cc(N=Nc2ccccc2)cc1Cl | 97.4%
26 | CC(=O)O[C@H]1CC[C@]2(C)[C@H]3C(=O)C=C4[C@@H]5C[C@](C)(C(=O)N6CCCNCC6)CC[C@]5(C)CC[C@@]4(C)[C@]3(C)CC[C@H]2C1(C)C | -100% (active)
27 | CCCCCC1CCCCN1C(=O)OCC (centres undefined) | 98.8%
28 | Cn1cc(-c2nc(-c3c[nH]c4ncccc34)cs2)c2cc(Br)ccc21 | 58.7%
29 | O=C(N/N=C\c1ccccc1O)C1CC1 | 108%
30 | COc1ccc(OCC(CO)N2CCN(c3ccccc3)CC2)cc1 (centres undefined) | 104%
31 | Cn1cc(-c2nc(-c3c[nH]c4ncccc34)cs2)c2ccccc21 | 88.9%
32 | CC1(C)CC[C@]2(C(=O)Nc3ccccn3)CC[C@]3(C)C(=CC[C@@H]4[C@@]5(C)C/C(=C/c6ccncc6)C(=O)C(C)(C)[C@@H]5CC[C@]43C)[C@@H]2C1 | -11.9% (active)
33 | C=C(C)[C@@H]1CC[C@]2(C(=O)O)CC[C@]3(C)[C@H](CC[C@@H]4[C@@]5(C)C/C(=C/c6cccc(I)c6)C(=O)C(C)(C)[C@@H]5CC[C@]43C)[C@@H]12 | 30.5%
34 | Oc1cccc2oc(=S)[nH]c12 | 99.7%
35 | CC(=O)O[C@H]1CC[C@@]2(C)C(=CC[C@@H]3[C@@H]2CC[C@]2(C)C(=O)N(O)C(=O)C[C@@H]32)C1 | 89.3%
36 | COc1ccc2c(c1)c(-c1nc(-c3c[nH]c4ncccc34)cs1)cn2C | 53.2%
37 | O=C(O)c1cccc2c1Cc1cc([N+](=O)[O-])ccc1-2 | 102%
38 | CCOc1ccc(NC(=O)c2ccccc2-c2ccccc2C(=O)O)cc1 | 107%
39 | O=c1c2sc3ncc(Br)cc3c2ncn1-c1cccc(Cl)c1 | 28%
